Data taken from PubChem BioAssay AID493194 (Broad Institute, 2011).
Potency and affinity values are given separately. Inconclusive results are not listed.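 How the source made its calls: active means a valid curve of falling signal whose half-effect concentration is at most ten times the top tested dose; inconclusive means flat curve at 30 to 70% inhibition, or poor fit; inactive means signal rise, flat within 30%, or potency beyond limit.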

biological target: Scavenger receptor class B member 1 (Mus musculus) (UniProt Q61009); test: mouse SR-BI DiI-HDL uptake blockers – ldlA[mSR-BI] cells, fluorescence, cherry pick, dose response (AID 493194); details: CHO ldlA[mSR-BI] DiI-HDL uptake fluorescence, 3 h; series mostly up to 35 µM; activity change, negative = inhibition: at the top concentration;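 further: CHO cells lacking LDL receptor and overexpressing mouse SR-BI; cellular uptake of fluorescently labeled HDL measured as cell fluorescence; 0% = median of neutral control wells and -100% = median of positive control wells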
Sequence (Q61009 whole entry, looked up): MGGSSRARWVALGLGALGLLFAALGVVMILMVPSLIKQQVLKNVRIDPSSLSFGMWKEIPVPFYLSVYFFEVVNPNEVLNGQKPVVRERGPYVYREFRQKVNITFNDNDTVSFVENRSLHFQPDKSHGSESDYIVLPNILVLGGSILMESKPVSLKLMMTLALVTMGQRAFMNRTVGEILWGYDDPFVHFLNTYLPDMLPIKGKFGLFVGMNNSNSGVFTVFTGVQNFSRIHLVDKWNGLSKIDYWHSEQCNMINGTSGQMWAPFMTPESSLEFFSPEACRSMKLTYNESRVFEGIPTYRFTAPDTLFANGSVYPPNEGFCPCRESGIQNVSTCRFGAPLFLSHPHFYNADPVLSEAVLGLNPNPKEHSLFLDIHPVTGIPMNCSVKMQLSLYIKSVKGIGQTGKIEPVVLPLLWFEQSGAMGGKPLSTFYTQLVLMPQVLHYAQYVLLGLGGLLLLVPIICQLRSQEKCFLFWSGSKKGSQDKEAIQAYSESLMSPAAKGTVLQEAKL

Activity change, negative = inhibition, inactive:
CN(C)c1ccc(/C=C2\Oc3ccc(C#Cc4cccc(N)c4)cc3C2=O)cc1 5.11%, COc1ccc2sc(-c3ccc(N(C)C)cc3)c(C#Cc3cncn3C)c2c1 10.8%, O=C(O)c1cc(N2C(=O)C=CC2=O)cc(N2C(=O)C=CC2=O)c1 67.2%, COc1ccc(CCNC(=O)CCC(=O)N2CC(C)Oc3ccc(Cl)cc32)cc1OC (stereo not drawn) -10.9%, COc1ccc(OC)c(NC(=O)CCC(=O)N(Cc2ccc(OC)c(OC)c2)c2nccs2)c1 -22.8%, COc1ccc(NC(=O)CN2CCN(CC(=O)Nc3ccc(OC)c(OC)c3)CC2)cc1 -35.5%, Cc1ccccc1C(=O)Nc1cc(NC(=O)c2ccccc2C)cc(C(=O)O)c1 30.6%, Cn1nc(-c2ccc(Cl)cc2)c2cc(C(=O)NCCCN3CCOCC3)sc21 6.44%, CCOc1ccc(NC(=O)CN2CCN(CC(=O)Nc3ccc(C(=O)OC)cc3)CC2)cc1 -49.9%, CC(=O)c1ccc(N2CCN(C(=O)/C=C/c3ccc(S(=O)(=O)NCc4ccco4)cc3)CC2)cc1 -2.67%, CCC(=O)Nc1ccc(Cl)c(NC(=O)c2cccc(OC)c2)c1 0.316%, C=CCOC(=O)c1[nH]c2c(c1C)C(=O)CC(c1cc(OC)c(OC)c(OC)c1)C2 (stereo not drawn) -2.34%, COC(=O)c1cnc(Oc2ccc(NC(=O)NC(=O)c3c(OC)cccc3OC)cc2)cc1C(F)(F)F -25.2%, CCC(C)C1/C=C\CC(NC(=O)OCC2c3ccccc3-c3ccccc32)CC(=O)N1Cc1ccccc1 (stereo not drawn) -17.9%, O=C(NNc1c(F)c(F)cc(F)c1F)C1CCN(S(=O)(=O)c2ccccc2F)CC1 -3.65%, O=C(CN1CCN(CC(=O)Nc2ccc3c(c2)OC2(CCCCC2)O3)CC1)Nc1cccc(F)c1 2.55%, COc1cc(OC)cc(C(=O)N[C@H](C(=O)Nc2nc(-c3ccc(F)c(F)c3)cs2)C(C)C)c1 3.52%, Cc1nn(Cc2ccccc2)c(C)c1NC(=O)c1cc2nc(-c3ccco3)cc(C(F)(F)F)n2n1 -9.64%, O=C(Nc1ncc(Cc2cccc(C(F)(F)F)c2)s1)c1ccc(-c2cccc([N+](=O)[O-])c2)o1 -9.44%, Cc1cc(N2CCN(C(=O)c3ccco3)CC2)n2ncc(-c3ccccc3)c2n1 0.033%, COc1ccccc1CCc1nnc(CCC(=O)N(C)Cc2cccc3cnccc23)o1 -20.7%, COc1ccc([C@H]2CC(=O)C=C(c3cccc4c3sc3ccccc34)C2)cc1OC -55.4%, CSc1ccccc1OCc1cc(C(=O)N(C)Cc2c(C)n[nH]c2C)no1 -51.2%
